In publication PMC4336329 (PLoS ONE, 2015):
Screen size: about 310,000 compounds; about 14,000 (4.5%) showed an effect of 50% or more. Effects have a minus sign here. The list comes from a sample in which strong results are over-represented; it also holds similar structures and randomly drawn compounds.

These compounds were tested against human ether-à-go-go-related gene (hERG) potassium channel (human, UniProt Q12809) (assay: primary screen, population patch clamp on CHO cells stably expressing hERG; higher = less effect of the substance).
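Note: peak tail current of the secondary pulse compared with the same well before compound.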

Sequence of human ether-à-go-go-related gene (hERG) potassium channel (Q12809 whole entry, looked up): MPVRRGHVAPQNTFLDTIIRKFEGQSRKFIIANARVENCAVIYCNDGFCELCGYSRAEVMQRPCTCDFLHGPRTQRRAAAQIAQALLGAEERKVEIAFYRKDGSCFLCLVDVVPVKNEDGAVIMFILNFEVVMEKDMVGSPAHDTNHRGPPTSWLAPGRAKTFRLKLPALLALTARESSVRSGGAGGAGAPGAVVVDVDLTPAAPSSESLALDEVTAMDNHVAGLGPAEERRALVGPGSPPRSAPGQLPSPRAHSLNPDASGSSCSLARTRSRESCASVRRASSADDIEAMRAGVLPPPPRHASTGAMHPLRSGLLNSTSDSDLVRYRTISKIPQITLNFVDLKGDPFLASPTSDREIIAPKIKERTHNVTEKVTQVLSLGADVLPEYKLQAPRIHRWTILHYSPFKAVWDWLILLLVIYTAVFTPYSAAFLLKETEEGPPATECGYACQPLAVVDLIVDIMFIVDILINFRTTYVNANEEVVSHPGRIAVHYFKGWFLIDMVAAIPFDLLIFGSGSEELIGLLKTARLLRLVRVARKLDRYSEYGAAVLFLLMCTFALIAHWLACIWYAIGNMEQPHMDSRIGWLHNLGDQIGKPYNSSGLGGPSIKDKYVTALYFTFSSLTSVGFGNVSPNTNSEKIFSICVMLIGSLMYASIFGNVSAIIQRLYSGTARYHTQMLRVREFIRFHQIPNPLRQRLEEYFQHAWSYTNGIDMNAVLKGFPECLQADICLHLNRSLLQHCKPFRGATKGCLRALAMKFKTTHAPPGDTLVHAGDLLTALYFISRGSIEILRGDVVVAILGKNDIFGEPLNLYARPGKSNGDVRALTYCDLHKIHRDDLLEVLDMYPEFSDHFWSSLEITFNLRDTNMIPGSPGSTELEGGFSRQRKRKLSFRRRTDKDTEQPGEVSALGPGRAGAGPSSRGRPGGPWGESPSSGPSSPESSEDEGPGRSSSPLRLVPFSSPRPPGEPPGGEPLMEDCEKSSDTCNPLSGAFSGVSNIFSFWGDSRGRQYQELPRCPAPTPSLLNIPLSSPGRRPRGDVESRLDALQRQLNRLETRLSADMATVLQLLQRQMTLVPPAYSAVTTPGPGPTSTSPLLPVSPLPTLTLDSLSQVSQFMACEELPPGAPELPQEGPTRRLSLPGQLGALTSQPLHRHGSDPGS

SMILES	hERG current change (%, negative = inhibition) at 10uM [%]
C=CCc1cc(Cl)ccc1OCCn1ccnc1.O=C(O)C(=O)O	-10.1
COc1ccccc1CNC(=O)C1CCN(c2nc3ccccc3o2)CC1	-9.09
CCN(CC)CCCN=Cc1c(O)n(-c2ccccc2C)c(=O)c2ccccc12	-52.8
CCN1CCN(c2cc(C)c3cc(NC(=S)NCCN(C)C)ccc3n2)CC1	3.21
Cn1c(=O)c2c(nc(N3CCN(C(=O)c4ccco4)CC3)n2CCSc2ncccn2)n(C)c1=O	-57.4
CN1CCN(c2ccccc2NC(=O)c2ccc(-c3ccccc3[N+](=O)[O-])o2)CC1	-67.9
O=C(Nc1ccc(C(=O)N2CCCC2)cc1)c1ccccc1F	-4.82
COc1ccc(NS(=O)(=O)c2ccc(O)c(C(=O)OCC(=O)N3CCCCC3)c2)cc1	-7.02
CSc1nc(O)c(C(c2ccc(OC(C)C)cc2)c2c(O)nc(SC)[nH]c2=O)c(=O)[nH]1	16.9
CC(=O)c1cc(CN2CCN(CCC(C)C)C(CCO)C2)cs1 (stereo not drawn)	-5.53
Cc1oc(-c2cc(F)ccc2F)nc1CN1CCC(C(=O)N2CCOCC2)CC1	-42.8
Cc1ccc(NC(=O)CSc2ccc3nnc(CCNC(=O)c4ccccc4)n3n2)c(C)c1	-18
Cc1cc2c(cc1S(=O)(=O)CCC(=O)Nc1cccc(C(F)(F)F)c1)OCC(=O)N2	-54
COc1ccc(-c2cn3c(C)c(C(=O)N4CCN(c5ccc(F)cc5)CC4)sc3n2)cc1	1.07
COc1ccc(NC(=O)CN(C)C(=O)c2ccc(NS(=O)(=O)c3ccc(C)c([N+](=O)[O-])c3)cc2)cc1	-2.55
Cc1oc(-c2cccs2)nc1CN1CC[C@@](O)(c2ccccc2)[C@H]2CCCC[C@@H]21	11.8
CCc1ccccc1NC(=O)CCC(=O)N1CCSc2ccccc21	-14.7
CCOC(=O)C1CCN(Cc2nnnn2CCc2ccccc2)CC1	-4.94
CCC(=O)NC(c1cccs1)c1cc(Cl)c2cccnc2c1O (stereo not drawn)	-2.87

SMILES	hERG current change (%, negative = inhibition) at 10uM [%]
O=C(NNC(=S)NCc1ccco1)c1ccc(Cl)s1	14.5
CN(C)CCCN(C(=O)c1ccc(S(=O)(=O)N2CCCCCC2)cc1)c1nc2c(F)cc(F)cc2s1.Cl	-69.6
CC(C)C(=O)N1CCN(c2ccc(NC(=O)c3ccc4c(c3)OCCO4)cc2Cl)CC1	-15
C=CCOC(Cn1ccnc1)c1ccc(Cl)cc1Cl (stereo not drawn)	-29.6
Cc1cc(-n2cccn2)ccc1CN1CCN(CC(C)C)C(CCO)C1 (stereo not drawn)	-45.5
Cc1ccccc1C(OCC(O)CN1CCN(CCO)CC1)c1ccccc1.O=C(O)C(=O)O (stereo not drawn)	-12.1
O=[N+]([O-])c1ccc(-n2nncc2-c2ccccc2)cc1	-29.4
CCN(CC)S(=O)(=O)c1cccc(C(=O)Nc2cccnc2)c1	-17.7
Cc1cccc(-c2n[nH]c(=S)n2Cc2ccccc2)c1	-2.87
Cc1ccc(NC(=S)N(CCN(C)C)Cc2cccs2)cc1C	-46.7
C=CCNC(=S)N1CCOCC1	-1.69
CCCCS(=O)CC(COc1ccc(Cl)cc1)OC(=O)c1ccccc1 (stereo not drawn)	-56.3
COCCNc1nnc(SC(C)C(=O)Nc2c(C)n(C)n(-c3ccccc3)c2=O)s1 (stereo not drawn)	11.8
O=C(c1ccc(S(=O)(=O)Nc2ccccc2F)cc1)N1CCCCCC1	2.93
Cc1ccc(S(=O)(=O)NC(C)(C)CSc2ncccn2)cc1	-4.42
O=S(=O)(Nc1ccccn1)c1ccc(Br)cc1	-2.97
Cn1cncc1C#Cc1c(C=O)n(C)c2ccccc12	19.8
O=C(COCc1cc(-c2ccc3c(c2)OCO3)on1)Nc1cccnc1	10
O=C(CSc1nc2c(c(=O)n1-c1ccc(Cl)cc1)SCC2)N1CCCC1	-17.4

SMILES	hERG current change (%, negative = inhibition) at 10uM [%]
O=C(O)Cn1c(=O)c2c3c(sc2n(Cc2ccc(F)cc2)c1=O)CCCC3	17.9
Cc1ccc(S(=O)(=O)N(Cc2cccc(F)c2)C(=O)N2CCN(C)CC2)cc1	33.1
COC(=O)C1=C(C)N(Cc2ccccc2)C(=NCc2cc(OC)c(OC)c(OC)c2)N[C@H]1c1cccc(F)c1	-23
O=C(CCc1nnc(C2CCCCC2)o1)N1CCCCC1CCn1cccn1 (stereo not drawn)	3.65
Cc1c2cnn(CC(=O)N3CCC4(CC3)OCCO4)c(=O)c2c(C)n1Cc1cccc(Cl)c1	1.18
C/C(=N/NC(=O)c1ccc(Cl)cc1Cl)c1cccnc1	16.4
O=C(NCc1cccs1)Nc1ccc(Cl)cc1	-21.2
CC(C)N(CCNC(=O)c1oc(=O)c2ccccc2c1-c1ccccc1)Cc1ccco1	-67.9
CCOC(=O)N1CCC(N(CCN(C)C)C(=S)Nc2cccc(C)c2)CC1	4.81
CCC(CO)N=CC1=C(O)CC(c2ccccc2)CC1=O (stereo not drawn)	17.1
OC(COC(c1ccc(F)cc1)c1ccc(F)cc1)CN1CCc2ccccc2C1 (stereo not drawn)	-73.7
CCN(CC)CCC(c1cc(OC)c(OC)c(OC)c1)c1c(OC)cc(OC)c2c(C)cc(=O)oc12 (stereo not drawn)	-48.5
CN(C)CCCN(C(=O)c1ccc2c(c1)CCCC2)c1nc2c(F)cccc2s1.Cl	-70
O=C1CC(N2CCN(C/C=C/c3ccccc3)CC2)C(=O)N1Cc1ccc(N2CCCC2=O)cc1 (stereo not drawn)	-46.7
CCN1CCN(c2ccc(S(=O)(=O)N3CCOCC3)cc2NC(=O)c2ccc(F)cc2Cl)CC1	-35.7
Cc1ccc(N(CC(=O)NCc2ccc(F)cc2)S(=O)(=O)c2c(C)nn(C)c2C)cc1	-24.5
COc1ccc(C2Nc3ccccc3C(=O)N2NS(=O)(=O)c2ccc(C)cc2)c(OC)c1 (stereo not drawn)	3.22
Cc1ccc(C(=O)NC(=S)Nc2cc(C(F)(F)F)ccc2Cl)cc1	20.3
CCCN1CCN(C(=O)c2cccc3c2C(=O)N(CCOC)C3)CC1	13
